Many of the other results were omitted from the sample, so hits are more common in it than they were.
Cycloheximide cs – counter-screen for Shiga toxin inhibitors: cycloheximide protein synthesis inhibition. max response, %. cell reporter, cycloheximide protein synthesis inhibition counterscreen. AID 2314. 300,000 compounds, 12% hits; in the data active means max response mostly above about 13%, no sharp cut-off; inactive means mostly below about 14%; further: read at 38.3 µM for the half of the compounds with a filed dose; 0% is about no effect
TbPYK inhibitor – T. brucei pyruvate kinase inhibition. 410,000 compounds, 0.12% hits. TbPYK enzyme, Kinase-Glo Plus ATP luminescence, 45 min. Potency, µM (top dose mostly 76.8 µM), for inactives: top-dose activity, negative = inhibition, actives largely listed as inhibitors; further: potency means the concentration at half of the fitted maximal effect; on the % scale 0 is the no-effect control and ±100 the full control effect; nearly all actives have a fitted effect of over 50% in size
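Screened from lowest to highest concentration, compounds were pinned into TbPYK/substrate mixtures, and ADP (130 uM final) was added. Plates sat at room temperature for 45 min prior to Kinase-Glo Plus detection by luminescence.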
Sm TGR block – blocks Schistosoma mansoni thioredoxin glutathione reductase; purified TGR, DTNB reduction, TNB absorbance 405 nm; Potency, µM (top dose mostly 114 µM), inactives show top-dose activity change, negative = inhibition, usual class: inhibitors; Q962Y6; 360,000 compounds, 3% hits; AID 485364; further: potency means the concentration at half of the fitted maximal effect; on the % scale 0 is the no-effect control and ±100 the full control effect; nearly all actives have a fitted effect of over 60% in size
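Kinetic colorimetric format: TGR-catalysed, NADPH-driven DTNB reduction monitored via TNB absorbance. Enzyme dispensed at 20 nM; compound exposure 15 min at room temperature before reaction start.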
Shiga toxin inh – Shiga toxin inhibition. Vero cells, Shiga toxin protein synthesis inhibition reporter. inhibition, % at 38.7 µM. 290,000 compounds, 9.2% hits. AID 2315; in the data active means inhibition mostly above about 28%, no sharp cut-off; inactive means mostly below about 43%; further: 0% is about no effect
FBPA Giardia inh – Giardia lamblia aldolase inhibition. Potency, µM (highest dose often 59.6 µM), without a hit: at the top dose activity, negative = inhibition, actives largely listed as inhibitors. A8B2U2. purified Giardia FBPA. 290,000 compounds, 0.71% hits; further: potency means the concentration at half of the fitted maximal effect; on the % scale 0 is the no-effect control and ±100 the full control effect; nearly all actives have a fitted effect of over 55% in size
Target sequence (A8B2U2 whole entry, looked up): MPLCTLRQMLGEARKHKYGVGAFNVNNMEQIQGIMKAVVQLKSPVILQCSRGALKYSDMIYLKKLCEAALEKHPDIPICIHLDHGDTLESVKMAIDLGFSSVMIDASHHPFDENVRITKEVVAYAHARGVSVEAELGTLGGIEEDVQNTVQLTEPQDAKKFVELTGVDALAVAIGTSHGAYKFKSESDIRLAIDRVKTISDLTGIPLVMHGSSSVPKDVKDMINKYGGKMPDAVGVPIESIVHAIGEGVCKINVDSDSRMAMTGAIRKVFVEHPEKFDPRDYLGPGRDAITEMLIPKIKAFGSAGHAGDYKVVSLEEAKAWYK
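Giardia FBPA (40 nM reagent) was preincubated 10 min at RT with compound (up to 57.5 uM final), then substrate plus GAPDH/TPI/NAD/arsenate coupling system with diaphorase/resazurin was added; resorufin fluorescence (525/598 nm) was read after 20 min.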
LmPK inh – blocks Leishmania mexicana pyruvate kinase activity; purified LmPK, Kinase-Glo ATP luminescence, 1 h; Q27686; Potency, µM (highest dose often 57.5 µM), inactives show top-dose activity change, negative = inhibition, hits mostly inhibitors; 290,000 compounds, 0.37% hits; AID 1721; further: potency means the concentration at half of the fitted maximal effect; on the % scale 0 is the no-effect control and ±100 the full control effect
Target sequence (Q27686 whole entry, looked up): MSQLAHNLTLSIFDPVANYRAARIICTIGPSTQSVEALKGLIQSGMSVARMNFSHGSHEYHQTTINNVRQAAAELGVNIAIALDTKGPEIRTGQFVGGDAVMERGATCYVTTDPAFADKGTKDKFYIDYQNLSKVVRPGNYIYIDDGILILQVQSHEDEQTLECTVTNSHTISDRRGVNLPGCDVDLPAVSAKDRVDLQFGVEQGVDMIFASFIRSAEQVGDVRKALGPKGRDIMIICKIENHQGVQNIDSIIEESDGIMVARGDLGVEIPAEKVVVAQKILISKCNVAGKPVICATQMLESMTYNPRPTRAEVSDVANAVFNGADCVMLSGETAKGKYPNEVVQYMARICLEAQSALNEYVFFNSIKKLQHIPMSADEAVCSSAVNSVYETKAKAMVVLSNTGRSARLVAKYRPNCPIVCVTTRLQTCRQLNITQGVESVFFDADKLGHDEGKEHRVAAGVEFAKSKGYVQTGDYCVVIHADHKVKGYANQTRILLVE
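In 50 mM imidazole pH 7.2 with 7 mM MgCl2, LmPK (0.1 nM) turned over PEP (0.5 mM) and ADP (0.1 mM) for 1 h at room temperature. Luciferase read-out of ATP.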
Active calls of the source: *; ? = inconclusive; . = not tested or not shown; + = active, no number; [ ] = dose if it differs, or a comment. Unless noted, the call rests on the fitted dose curve; in most records, active means well fitted curve in the direction sought with a large enough effect; inconclusive means small, poorly fitted or top-dose-only effect, or another doubt; inactive means no such curve, though single readings can be large; an effect the other way counts as inactive or inconclusive.

SMILES | Cycloheximide cs | TbPYK inhibitor | Sm TGR block | Shiga toxin inh | FBPA Giardia inh | LmPK inh
CC(C)CC(=O)Nc1c(C(=O)N2CCN(c3ccccc3F)CC2)oc2ccccc12 | . | 1.4% | -0.1% | . | . | .
Cc1nc(-c2ccc(NC(=O)Cc3ccccc3)cc2)cs1 | 43.4* | 5.0% | -10.5% | 86.8* | 12.6% | 2.1%
Cc1[nH]c2ccccc2c1C(c1ccncc1)N1CCN(c2ccc(F)cc2)CC1 (stereo not drawn) | -4.1 | 5.1% | 8.91µM* | -5.2 | -1.0% | 5.5%
COc1cc(CN2CCNC(=O)C2CC(=O)N2CCCN(C(C)=O)CC2)cc(OC)c1 (stereo not drawn) | -2.9 | 1.9% | 31.6µM* | -13.1 | . | 1.0%
COc1cccc(CN2CCNC(=O)C2CC(=O)NCCCN2CCCC2=O)c1 (stereo not drawn) | -2.2 | -3.7% | 17.8µM* | -1.1 | . | -3.4%
CCCn1c2ccccc2c2cnn(CC(=O)N(CCCOC)Cc3ccco3)c(=O)c21 | . | -2.7% | -20.6% | . | . | .
O=C(CCCc1nc2ccccc2s1)NCc1ccccc1F | 13.1* | 7.6% | -0.8% | 24.5 | 4.4% | 3.2%
Cc1ccc(CNC(=O)c2ccc(N3CCCC3)c(NC(=O)Nc3ccc(F)c(Cl)c3)c2)cc1 | . | -20.8% | -0.6% | . | . | .
COc1ccc(C2CC(c3ccc4ccccc4c3)=NN2C(=O)CN2C(=O)CCC2=O)cc1 (stereo not drawn) | 13.1 | 3.2% | -3.3% | 23.8 | -0.1% | -1.0%
COc1ccc(-c2nn(-c3ccccc3)cc2/C=N/Nc2ccc(Cl)c(C(=O)O)c2)cc1OC | 19.1* | -4.0% | -33.5% | 72.1* | -2.7% | 7.6%
O=C(Nc1ccc2nc(-c3cccnc3)[nH]c2c1)c1ccco1 | 11.0 | 1.9% | -25.3% | 7.4 | -7.4% | -4.8%
Cc1ccc(C)c(NC(=O)c2cnc3sc(N4CCOCC4)nn3c2=O)c1 | . | 2.5% | -1.0% | . | . | .
O=C(c1ccc(Cl)s1)N1CCc2ccccc21 | 35.8* | -6.0% | -5.5% | 81.6* | 2.0% | -15.1%
O=C(/C=C/Nc1ccc(F)cc1Br)c1ccccc1 | 38.8* | ? | 4.6% | 40.2* | 3.3% | ?
O=C(N/C(=C/c1ccc(Cl)cc1)c1nc2ccccc2[nH]1)c1ccco1 | -1.0 | -4.1% | 0.0% | -18.4 | 6.2% | 6.3%
COc1ccc(C(=O)n2nc(-c3ccco3)nc2NCc2cccs2)cc1OC | . | 1.4% | 20µM* | . | . | .
Cc1ccc(O)c(C(=O)/C=C/c2ccc3c(c2)OCCCO3)c1 | 80.8* | -9.0% | -10.7% | 154.8* | 15.1% | -21.0%
COc1ccc(CC(=O)NNC(=O)c2cccs2)cc1 | 5.7 | 9.3% | 0.0% | 5.0 | 6.5% | -4.2%
COc1ccc(C(=O)N2CCC3(CC2)CN(C(=O)Nc2cccc(C#N)c2)C3)cc1 | . | 0.0% | . | . | 3.7% | .
COc1cccc(-c2ccc3c(N)c(C(=O)NCc4ccc(Cl)cc4)sc3n2)c1 | . | -4.2% | 2.2% | . | . | .
COCCCNC(=O)C1CCN(c2ncnc3c2nc2n3CCCCC2)CC1 | . | -6.9% | -3.8% | . | . | .
CC[C@H](C)[C@H](NC(=O)[C@H](CC(C)C)NC(=O)[C@@H](N)CO)C(=O)NCC(=O)N[C@@H](CCCN=C(N)N)C(=O)N[C@@H](CC(C)C)C(=O)O | -6.7 | . | . | -5.7 | 4.3% | .
Cc1ccccc1NC(=O)Nc1nc(C(N)C2CCCCC2)cs1 (stereo not drawn) | . | -13.5% | . | . | . | .
CCOC(=O)c1sc(=NC(=O)c2ccccc2)n(C)c1C | 35.9* | 0.5% | 1.9% | 89.5* | 4.5% | 10.1%
CC1=CN2C(=N)/C(=C/c3ccc(Sc4ccc(C)cc4)o3)C(=O)N=C2S1 | 23.1* | -13.6% | 1.2% | + | 20.1% | 3.8%
SMILES | Cycloheximide cs | TbPYK inhibitor | Sm TGR block | Shiga toxin inh | FBPA Giardia inh | LmPK inh
CCc1nc(Nc2ccc(F)cc2)c2oc3ccccc3c2n1 | 36.5* | 11.7% | -6.3% | 44.6 | ? | 1.3%
O=C(NCc1ccccc1F)c1ccc2ccccc2n1 | 8.7 | 1.0% | 5.2% | 13.1 | 4.3% | -0.3%
CCOc1ccccc1C(=O)Nc1cnn(Cc2ccc(F)cc2)c1 | 1.9 | -1.6% | 1.8% | 2.9 | -7.9% | -2.5%
O=C(Nc1ccc2nc(-c3ccc4nc[nH]c4c3)[nH]c2c1)c1cccs1 | -1.4 | 1.7% | -34.7% | 1.1 | 1.0% | -5.4%
Cc1noc(C)c1C(=O)N1CCC2(CCCN(C(=O)Nc3cccc(F)c3)C2)CC1 | . | 1.4% | . | . | -1.4% | .
CCCC(=O)NC(=S)Nc1ccccc1F | 15.3* | 0.4% | ? | 73.9 | 0.7% | -7.0%
COc1ccc(CNC(=O)c2ccc3c(c2)NC(=O)C(C)S3)cc1 (stereo not drawn) | 21.1* | -7.7% | -5.9% | 37.0* | -17.2% | 0.5%
CCc1cc(CNC(=O)c2ccc(OC3CCN(C(C)=O)CC3)c(OC)c2)on1 | 1.7 | 1.6% | -10.7% | 4.8 | -0.6% | 1.2%
CCOC(=O)c1cc2c(C)n(-c3ccc(C)cc3)c(C)c2ccc1=O | 35.2* | 3.8% | ? | 119.8* | -15.7% | 4.7%
N#Cc1nc(COc2ccccc2Cl)oc1NCc1ccco1 | 10.6 | 5.3% | 22.4µM* | 83.1 | -1.2% | 0.2%
CC(=O)OC[C@@H]1O[C@H](C/C=N\O[C@@H](C)c2cn([C@H](CO)Cc3ccccc3)nn2)C=C[C@@H]1OC(C)=O | . | . | . | . | 1.9%[12.9 µM] | .
O=C(CCCCCn1c(=O)c2sccc2n(CC(=O)Nc2cc(C(F)(F)F)ccc2Cl)c1=O)NCc1ccccc1Cl | . | -10.3% | 0.5% | . | . | .
COc1ccc(-c2cn3cccnc3n2)cc1NC(=O)c1cc(C)cc(C)c1 | . | 2.5% | 2.7% | . | . | .
Cc1ccc(/C=C/C(=O)Nc2ccc(N(C)C)cc2)o1 | 38.1* | -22.5% | -21.2% | 84.7* | -14.5% | -8.7%
O=c1sc2ccccc2n1CCOc1ccccc1 | 39.5* | -7.4% | 5.1%[11.4 µM] | 65.7* | 4.3% | 16.1%
CNc1ncnc(Sc2ccc(Cl)cc2)c1[N+](=O)[O-] | 2.4 | -12.0% | 0.562µM* | 13.9 | 2.9% | 9.5%
O=c1c(-c2cccs2)nc2cnc(Oc3cccc(Cl)c3)nc2n1C1CC1 | . | 1.7% | . | . | -9.0% | .
O=C(N/N=C/c1ccc(F)cc1)c1cc[n+]([O-])cc1 | 17.6* | -1.8% | -3.5% | 60.6* | -15.0% | -3.8%
COc1ccc(C2N=C(c3ccccc3)NO2)cc1OC (stereo not drawn) | 21.9* | 4.4% | -22.3% | 86.7* | -8.9% | 2.4%
NC(=O)C1CC(=O)N(c2ccc(OCc3ccc(Cl)cc3Cl)cc2)C1 (stereo not drawn) | 25.6* | 8.0% | 6.8% | 58.4 | 2.0% | 8.4%
COc1ccccc1-c1cc(C(=O)Nc2ccccc2C(F)(F)F)no1 | . | -4.2% | 12.0% | . | . | .
O=C(N/N=C/c1cccc(OCc2ccccc2)c1)c1ccc(Br)cc1 | 6.8 | 0.0% | -6.2% | 12.6 | 0.3% | 2.7%
N#CCSc1nccc(/C=C/c2ccccc2)n1 | 42.0* | 4.5% | 1.4% | 39.6* | -6.0% | 2.1%
CCCc1cc(C(=O)Nc2cc(Br)ccc2O)no1 | 21.7* | 9.2% | 4.9% | 56.8* | 1.0% | 1.0%
